Results reported in PubChem BioAssay (NCI).
Compounds without any hit were thinned out: in the full panel of roughly 83,000, 20% have a hit.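 Single-concentration screen, 48 h exposure, 96-well plates. Endpoint: percent growth. Below 10 = active.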 Active and inactive are the calls of the source.

Experiments:
Test in all cases: NCI-60 one-dose screen, 48 h (100 = growth as untreated, 0 = no growth, -100 = all killed)
Conditions in all cases: 10 µM unless noted
DU-145 prostate = test system: DU-145 prostate
K-562 leukemia = test system: K-562 leukemia
MALME-3M melanoma = test system: MALME-3M melanoma
MDA-MB-231 breast = test system: MDA-MB-231 breast
RXF 393 renal = test system: RXF 393 renal
SF-268 CNS = test system: SF-268 CNS
SF-295 CNS = test system: SF-295 CNS
SF-539 CNS = test system: SF-539 CNS
UACC-257 melanoma = test system: UACC-257 melanoma
M14 melanoma = test system: M14 melanoma
HCT-15 colon = test system: HCT-15 colon
HT29 colon = test system: HT29 colon
SNB-75 CNS = test system: SNB-75 CNS
SNB-19 CNS = test system: SNB-19 CNS
U251 CNS = test system: U251 CNS
PC-3 prostate = test system: PC-3 prostate
SK-MEL-5 melanoma = test system: SK-MEL-5 melanoma
UACC-62 melanoma = test system: UACC-62 melanoma
LOX IMVI melanoma = test system: LOX IMVI melanoma
SK-MEL-28 melanoma = test system: SK-MEL-28 melanoma

Measured: growth

CSc1nc(-c2ccc(F)cc2)c(C#N)c(N2CCOCC2)n1
inactive: DU-145 prostate 101% | K-562 leukemia 92.9% | MALME-3M melanoma 116% | MDA-MB-231 breast 92.5% | RXF 393 renal 91.3% | SF-268 CNS 93.5% | SF-295 CNS 92.2% | SF-539 CNS 94.9% | UACC-257 melanoma 91.9% | M14 melanoma 107% | HCT-15 colon 98.6% | HT29 colon 92.3% | SNB-75 CNS 73.8% | SNB-19 CNS 92.9% | U251 CNS 89.3% | PC-3 prostate 89.9% | SK-MEL-5 melanoma 94.8% | UACC-62 melanoma 78.9% | LOX IMVI melanoma 99.2% | SK-MEL-28 melanoma 101%

COc1cc(C2=N/C(=C\c3cc4ccccc4nc3Oc3ccccc3)C(=O)N2C(=N)N)cc(OC)c1OC
inactive: DU-145 prostate 80.4% | K-562 leukemia 82.3% | MALME-3M melanoma 57.8% | MDA-MB-231 breast 42.4% | RXF 393 renal 42% | SF-268 CNS 30.7% | SF-295 CNS 55.1% | SF-539 CNS 33.4% | UACC-257 melanoma 76.4% | M14 melanoma 74.2% | HCT-15 colon 91.3% | HT29 colon 64.2% | SNB-19 CNS 32.3% | U251 CNS 50.6% | PC-3 prostate 70.4% | SK-MEL-5 melanoma 83.5% | UACC-62 melanoma 50% | LOX IMVI melanoma 66.9% | SK-MEL-28 melanoma 78.4%
active: SNB-75 CNS 6.51%

COc1cc2c(cc1OCCCOc1cc3c(cc1OC)C(=O)N1CC(F)(F)C[C@H]1C=N3)N=C[C@@H]1CC(F)(F)CN1C2=O
active: K-562 leukemia 9.11% | MALME-3M melanoma -57.6% | RXF 393 renal -65.5% | SF-295 CNS 8.54% | SF-539 CNS -27.9% | M14 melanoma -0.895% | SNB-75 CNS -8.01% | PC-3 prostate 3.21% | SK-MEL-5 melanoma -77.3% | UACC-62 melanoma -71.2% | SK-MEL-28 melanoma -1.8%
inactive: DU-145 prostate 17% | MDA-MB-231 breast 16% | SF-268 CNS 30.4% | UACC-257 melanoma 34.9% | HCT-15 colon 94.4% | HT29 colon 11.8% | SNB-19 CNS 24.3% | U251 CNS 18% | LOX IMVI melanoma 16%

COc1cc(-c2csc(NC(=O)Nc3cc(Cl)cc(Cl)c3)n2)cc(OC)c1OC
active: DU-145 prostate -15.6% | MALME-3M melanoma -31.5% | MDA-MB-231 breast -14.5% | SF-295 CNS -46.1% | M14 melanoma -6.33% | SNB-75 CNS -29.2% | SNB-19 CNS 9% | U251 CNS -80.1% | UACC-62 melanoma -62.2% | LOX IMVI melanoma 6.77%
inactive: K-562 leukemia 32.4% | RXF 393 renal 15.6% | SF-268 CNS 27.7% | SF-539 CNS 46.4% | UACC-257 melanoma 56.7% | HCT-15 colon 14.5% | HT29 colon 21.9% | PC-3 prostate 10.7% | SK-MEL-5 melanoma 54.5% | SK-MEL-28 melanoma 30.6%

C=C(C)[C@@H]1CC[C@]2(C(=O)NCCCO)CC[C@]3(C)[C@H](CC[C@@H]4[C@@]5(C)CCCNC(C)(C)[C@@H]5CC[C@]43C)[C@@H]12
active: K-562 leukemia 3.26% | MALME-3M melanoma -74.4% | UACC-257 melanoma -44.2% | HT29 colon 7.18%
inactive: DU-145 prostate 89.1% | MDA-MB-231 breast 49% | RXF 393 renal 58.2% | SF-268 CNS 77.9% | SF-295 CNS 89.3% | SF-539 CNS 70.4% | M14 melanoma 33.7% | HCT-15 colon 68.6% | SNB-75 CNS 72.2% | SNB-19 CNS 85.4% | U251 CNS 53.7% | PC-3 prostate 49.2% | SK-MEL-5 melanoma 13% | UACC-62 melanoma 83.8% | LOX IMVI melanoma 78.7% | SK-MEL-28 melanoma 51.3%

Cc1cc(NC(=O)CNc2nc(Oc3ccc(F)cc3)nc(-c3ccc(F)cc3)n2)ccc1Cl
inactive: DU-145 prostate 112% | K-562 leukemia 89.5% | MALME-3M melanoma 109% | MDA-MB-231 breast 106% | RXF 393 renal 92.7% | SF-268 CNS 100% | SF-295 CNS 96.9% | SF-539 CNS 109% | UACC-257 melanoma 101% | M14 melanoma 104% | HCT-15 colon 102% | HT29 colon 94% | SNB-75 CNS 87.8% | SNB-19 CNS 100% | U251 CNS 98.4% | PC-3 prostate 89.1% | SK-MEL-5 melanoma 99.1% | UACC-62 melanoma 97.5% | LOX IMVI melanoma 96.1% | SK-MEL-28 melanoma 109%

COc1cc(NCC(=O)Nc2cc(Nc3cccc(C(F)(F)F)c3)ncn2)c(Cl)c(OC)c1Cl
inactive: DU-145 prostate 97.4% | K-562 leukemia 85.6% | MALME-3M melanoma 115% | MDA-MB-231 breast 78.2% | RXF 393 renal 114% | SF-268 CNS 98.9% | SF-295 CNS 75% | SF-539 CNS 101% | UACC-257 melanoma 88.2% | M14 melanoma 93.1% | HCT-15 colon 94% | HT29 colon 81.7% | SNB-75 CNS 83.4% | SNB-19 CNS 99.9% | U251 CNS 92.5% | PC-3 prostate 82.2% | SK-MEL-5 melanoma 95.2% | UACC-62 melanoma 75.5% | LOX IMVI melanoma 93.2% | SK-MEL-28 melanoma 105%

Cc1nn(-c2ccc(-c3ccc(OC(F)(F)F)cc3)cc2)c2nc(-c3ccccc3)nc(N)c12
inactive: DU-145 prostate 104% | K-562 leukemia 93.1% | MALME-3M melanoma 118% | MDA-MB-231 breast 85.1% | RXF 393 renal 104% | SF-268 CNS 97.2% | SF-295 CNS 110% | SF-539 CNS 100% | UACC-257 melanoma 101% | M14 melanoma 102% | HCT-15 colon 95.6% | HT29 colon 90.2% | SNB-75 CNS 95% | SNB-19 CNS 90.7% | U251 CNS 85.5% | PC-3 prostate 93.2% | SK-MEL-5 melanoma 100% | UACC-62 melanoma 99.9% | LOX IMVI melanoma 93.8% | SK-MEL-28 melanoma 115%

CN1C(=O)c2cc(Cl)nc3c(NC(=O)c4cccc(Cl)c4)c(Cl)c(NC(=O)c4cccc(Cl)c4)c1c23
inactive: SF-295 CNS 88.1% | SNB-75 CNS 75.3%
active: DU-145 prostate 4.2% | K-562 leukemia -43.3% | MALME-3M melanoma -56.1% | MDA-MB-231 breast -40.2% | RXF 393 renal -88.9% | SF-268 CNS 3.08% | SF-539 CNS 9.56% | UACC-257 melanoma -49.3% | M14 melanoma -21.1% | HCT-15 colon -83.9% | HT29 colon -57.7% | SNB-19 CNS 2.15% | U251 CNS -68.4% | PC-3 prostate -45.5% | SK-MEL-5 melanoma 4.57% | UACC-62 melanoma 6.83% | LOX IMVI melanoma -65.1% | SK-MEL-28 melanoma -32.2%

CCN(CC)CC#CCOC(=O)[C@]1(C)CCC[C@]2(C)[C@H]3C[C@H]4C(C(C)C)=C[C@]3(CC[C@H]21)[C@@H]1C(=O)CCC(=O)[C@@H]14
active: HT29 colon 5.05%
inactive: DU-145 prostate 71% | K-562 leukemia 18.6% | MALME-3M melanoma 45.3% | MDA-MB-231 breast 69% | RXF 393 renal 15.3% | SF-268 CNS 68.9% | SF-295 CNS 59.6% | SF-539 CNS 66.8% | UACC-257 melanoma 56.9% | M14 melanoma 51.4% | HCT-15 colon 42.7% | SNB-75 CNS 55.4% | SNB-19 CNS 70.4% | U251 CNS 38.3% | PC-3 prostate 25% | SK-MEL-5 melanoma 58.8% | UACC-62 melanoma 70.5% | LOX IMVI melanoma 38.7% | SK-MEL-28 melanoma 66.2%

COc1cc([C@H](C)c2ccc3ccccc3c2)cc(OC)c1OC
inactive: DU-145 prostate 17.6% | MALME-3M melanoma 64% | MDA-MB-231 breast 33.8% | SF-268 CNS 55.3% | SF-295 CNS 13.5% | UACC-257 melanoma 51.4% | M14 melanoma 17.5% | HCT-15 colon 21.7% | SNB-19 CNS 32.7% | U251 CNS 19.6% | PC-3 prostate 30.5% | SK-MEL-5 melanoma 18.1% | UACC-62 melanoma 32.5% | LOX IMVI melanoma 48.6% | SK-MEL-28 melanoma 61.8%
active: K-562 leukemia 8.51% | RXF 393 renal -10.5% | SF-539 CNS -19.3% | HT29 colon 8.72% | SNB-75 CNS 0.258%

Nc1c(C(=O)c2ccccc2)sc2nc(-c3cc4ccccc4o3)cc(-c3ccc(Cl)cc3)c12
inactive: DU-145 prostate 90.8% | K-562 leukemia 102% | MALME-3M melanoma 101% | MDA-MB-231 breast 85.5% | RXF 393 renal 113% | SF-268 CNS 94.8% | SF-295 CNS 129% | SF-539 CNS 105% | UACC-257 melanoma 104% | M14 melanoma 107% | HCT-15 colon 86.4% | HT29 colon 106% | SNB-75 CNS 92.3% | SNB-19 CNS 111% | U251 CNS 90% | PC-3 prostate 87.5% | SK-MEL-5 melanoma 97.8% | UACC-62 melanoma 102% | LOX IMVI melanoma 86.5% | SK-MEL-28 melanoma 120%

C=C1C(=O)O[C@H]2[C@H]1CC/C(COC(=O)c1cccnc1)=C\CC[C@@]1(C)O[C@@H]21
inactive: DU-145 prostate 16.4% | K-562 leukemia 16.4% | MALME-3M melanoma 66.9% | MDA-MB-231 breast 79.9% | RXF 393 renal 46% | SF-268 CNS 90.7% | SF-295 CNS 102% | SF-539 CNS 60.2% | UACC-257 melanoma 57.8% | M14 melanoma 58.3% | HCT-15 colon 34.4% | HT29 colon 33.5% | SNB-75 CNS 83.4% | SNB-19 CNS 90.2% | U251 CNS 88.5% | PC-3 prostate 66.1% | SK-MEL-5 melanoma 88.9% | UACC-62 melanoma 69.5% | LOX IMVI melanoma 75% | SK-MEL-28 melanoma 89%

COc1ccc(-c2cs/c(=N\N=C\c3ccc(O)cc3O)n2/N=C/c2ccc(O)cc2O)cc1
inactive: SNB-75 CNS 29.7%
active: DU-145 prostate 4.25% | K-562 leukemia -4.98% | MALME-3M melanoma -22.5% | MDA-MB-231 breast 1.96% | RXF 393 renal -35.6% | SF-268 CNS 4.27% | SF-295 CNS -24.4% | SF-539 CNS -33.1% | UACC-257 melanoma -3.6% | M14 melanoma -19% | HCT-15 colon -53.1% | HT29 colon -29% | SNB-19 CNS 5.62% | U251 CNS -35.8% | PC-3 prostate -67.3% | SK-MEL-5 melanoma -38.6% | UACC-62 melanoma -36.3% | LOX IMVI melanoma -36% | SK-MEL-28 melanoma -22.9%

CCc1n(Cc2ccc3ccccc3c2)c2ccccc2[n+]1Cc1ccc2ccccc2c1
inactive: DU-145 prostate 67.7% | K-562 leukemia 35.3% | MALME-3M melanoma 54.1% | MDA-MB-231 breast 60.3% | RXF 393 renal 94.1% | SF-268 CNS 64.7% | SF-295 CNS 93.3% | SF-539 CNS 68.8% | UACC-257 melanoma 59% | M14 melanoma 48.7% | HCT-15 colon 101% | HT29 colon 25.3% | SNB-75 CNS 59% | SNB-19 CNS 45.3% | U251 CNS 34.4% | PC-3 prostate 52.9% | SK-MEL-5 melanoma 38.8% | UACC-62 melanoma 50.6% | LOX IMVI melanoma 63.7% | SK-MEL-28 melanoma 69.8%
